Where “and” joins values, the source holds several entries; their conditions need not be identical. Equal values may be shown once. Calls of active or inactive are those of the source. The calls were made as follows: active = hit-call score of the fitted dose curve at least 0.9, where 1 is the maximum; inactive = score below 0.9.
Key:
[1] = read-out: Tumor necrosis factor receptor superfamily member 6 (Homo sapiens) (UniProt P25445); experiment: LTEA_HepaRG_FAS: Life Technologies and Expression Analysis (LTEA) Assay for Fas cell surface death receptor (FAS) using HepaRG (AID 2283447); conditions: mRNA level, 48 h; actives raise or lower the signal
Method in brief: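 Differentiated human HepaRG cells, pre-cultured 48 h, were exposed in duplicate for 48 h to 8-point half-log concentrations (top 100 uM, 0.5% DMSO) in serum-free induction medium; FAS mRNA measured by qRT-PCR, normalized to ACTB/GAPDH/POLR2A, bidirectional fit versus DMSO.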

[2] = read-out: Fatty acid synthase (Homo sapiens) (UniProt P49327); experiment: LTEA_HepaRG_FASN: Life Technologies and Expression Analysis (LTEA) Assay for Fatty Acid Synthase (FASN) using HepaRG (AID 2283448); conditions: mRNA level, 48 h; actives raise or lower the signal
Method in brief: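 Differentiated human HepaRG cells were exposed for 48 h in serum-free induction medium to eight half-log concentrations up to 100 uM in 0.5% DMSO, in duplicate. FASN mRNA was quantified by TaqMan qRT-PCR, normalized to ACTB/GAPDH/POLR2A, and fitted bidirectionally against DMSO.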

[3] = read-out: Cyclin D2 (CCND2), CCND2 (gene 894); experiment: LTEA_HepaRG_CCND2: Life Technologies and Expression Analysis (LTEA) Assay for Cyclin D2 (CCND2) using HepaRG (AID 2283449); conditions: mRNA level, 48 h; actives raise or lower the signal;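 also: CCND2 transcript measured by TaqMan qRT-PCR and normalised to three housekeeping genes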
Method in brief: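 Differentiated human HepaRG cells were exposed for 48 h in serum-free induction medium to eight half-log concentrations topping at 100 uM (0.5% DMSO vehicle). CCND2 mRNA was quantified by TaqMan qRT-PCR, normalised to ACTB, GAPDH and POLR2A, and fitted bidirectionally against DMSO.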

[4] = read-out: Cyclin Dependent Kinase Inhibitor 1A (CDKN1A), CDKN1A (gene 1026); experiment: LTEA_HepaRG_CDKN1A: Life Technologies and Expression Analysis (LTEA) Assay for Cyclin Dependent Kinase Inhibitor 1A (CDKN1A) using HepaRG (AID 2283450); conditions: mRNA level, 48 h; actives raise or lower the signal
Method in brief: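 Expression quantified by Fluidigm qRT-PCR with ACTB, GAPDH and POLR2A normalization, fitted bidirectionally against 0.5% DMSO. Cells: HepaRG, plated 48 h then treated 48 h in serum-free induction medium, top concentration 100 uM with half-log dilutions.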

[5] = read-out: Cyclin D1 (CCND1), CCND1 (gene 595); experiment: LTEA_HepaRG_CCND1: Life Technologies and Expression Analysis (LTEA) Assay for Cyclin D1 (CCND1) using HepaRG (AID 2283451); conditions: mRNA level, 48 h; actives raise or lower the signal;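 as to AC50: TaqMan qRT-PCR transcript level normalised to ACTB GAPDH and POLR2A housekeeping genes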
Method in brief: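 Expression of CCND1 was quantified by qRT-PCR on Fluidigm arrays using ACTB, GAPDH and POLR2A as reference genes. HepaRG cultures, plated 48 h beforehand, were dosed for 48 h at up to 100 uM (half-log, 8 points) in 0.5% DMSO.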

[6] = read-out: catalase (CAT), CAT (gene 847); experiment: LTEA_HepaRG_CAT: Life Technologies and Expression Analysis (LTEA) Assay for catalase (CAT) using HepaRG (AID 2283452); conditions: mRNA level, 48 h; actives raise or lower the signal;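 as to AC50: TaqMan qRT-PCR signal normalized to ACTB GAPDH and POLR2A housekeeping genes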
Method in brief: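 Differentiated HepaRG cells in serum-free induction medium were dosed 48 h in duplicate, eight half-log concentrations from 100 uM in 0.5% DMSO. Transcript measured by TaqMan qRT-PCR, normalised to ACTB/GAPDH/POLR2A, fitted bidirectionally against DMSO.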

[7] = read-out: flavin-containing dimethylaniline monooxygenases 3 (FMO3), FMO3 (gene 2328); experiment: LTEA_HepaRG_FMO3: Life Technologies and Expression Analysis (LTEA) Assay for flavin-containing dimethylaniline monooxygenases 3 (FMO3) using HepaRG (AID 2283453); conditions: mRNA level, 48 h; actives raise or lower the signal;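 as to AC50: FMO3 transcript by TaqMan qRT-PCR normalized to ACTB GAPDH and POLR2A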
Method in brief: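 HepaRG, 48 h exposure, 8-pt half-log series from 100 uM, 0.5% DMSO vehicle, duplicates; FMO3 transcript by Fluidigm TaqMan qRT-PCR, housekeeping-normalized; gain/loss fit vs DMSO.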

[8] = read-out: Cytochrome P450 (CYP1A1), CYP1A1 (gene 1543); experiment: LTEA_HepaRG_CYP1A1: Life Technologies and Expression Analysis (LTEA) Assay for Cytochrome P450 (CYP1A1) using HepaRG (AID 2283454); conditions: mRNA level, 48 h; actives raise or lower the signal
Method in brief: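 CYP1A1 transcript levels measured by Fluidigm qRT-PCR against three housekeeping genes, 48 h after chemical dosing of human HepaRG cells (highest concentration 100 uM, half-log steps, 0.5% DMSO vehicle). Gain or loss of signal fitted relative to DMSO.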

[9] = read-out: CFLAR gene, CFLAR (gene 8837); experiment: LTEA_HepaRG_CFLAR: Life Technologies and Expression Analysis (LTEA) Assay for CFLAR gene using HepaRG (AID 2283455); conditions: mRNA level, 48 h; actives raise or lower the signal
Method in brief: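 HepaRG cells were plated for 48 h, switched to serum-free induction medium, then exposed in duplicate for 48 h to 8 concentrations (top 100 uM, half-log steps, 0.5% DMSO). CFLAR mRNA was measured by qRT-PCR, normalized to ACTB, GAPDH and POLR2A.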

[10] = read-out: Forkhead box O1 (FOXO1), FOXO1 (gene 2308); experiment: LTEA_HepaRG_FOXO1: Life Technologies and Expression Analysis (LTEA) Assay for Forkhead box O1 (FOXO1) using HepaRG (AID 2283456); conditions: mRNA level, 48 h; actives raise or lower the signal
Method in brief: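 Differentiated human HepaRG cells in serum-free induction medium were exposed in duplicate for 48 h to eight half-log concentrations (top 100 uM, 0.5% DMSO). FOXO1 mRNA was measured by TaqMan qRT-PCR, normalised to ACTB, GAPDH and POLR2A, and fitted bidirectionally against DMSO.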

[11] = read-out: growth arrest and DNA damage 45 (GADD45A), GADD45A (gene 1647); experiment: LTEA_HepaRG_GADD45A: Life Technologies and Expression Analysis (LTEA) Assay for growth arrest and DNA damage 45 (GADD45A) using HepaRG (AID 2283458); conditions: mRNA level, 48 h; actives raise or lower the signal
Method in brief: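 Differentiated HepaRG cells were exposed in duplicate for 48 h in serum-free induction medium to 8-point half-log concentrations up to 100 uM in 0.5% DMSO. GADD45A mRNA was measured by TaqMan qRT-PCR, normalized to ACTB, GAPDH and POLR2A, with bidirectional fitting versus DMSO.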

[12] = read-out: Forkhead box O3 (FOXO3), FOXO3 (gene 2309); experiment: LTEA_HepaRG_FOXO3: Life Technologies and Expression Analysis (LTEA) Assay for Forkhead box O3 (FOXO3) using HepaRG (AID 2283459); conditions: mRNA level, 48 h; actives raise or lower the signal
Method in brief: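 Differentiated human HepaRG cells in serum-free induction medium were exposed in duplicate for 48 h to eight half-log concentrations up to 100 uM in 0.5% DMSO. FOXO3 mRNA was quantified by qRT-PCR, normalized to ACTB, GAPDH and POLR2A, with bidirectional fitting versus DMSO.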

[13] = read-out: ABC Transporter (ABCB1), ABCB1 (gene 5243); experiment: LTEA_HepaRG_ABCB1: Life Technologies and Expression Analysis (LTEA) Assay for ABC Transporter (ABCB1) using HepaRG (AID 2283460); conditions: mRNA level, 48 h; actives raise or lower the signal
Method in brief: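 Differentiated human HepaRG cells, plated 48 h then switched to serum-free induction medium, were exposed in duplicate to eight half-log concentrations up to 100 uM in 0.5% DMSO for 48 h. ABCB1 mRNA was measured by TaqMan qRT-PCR, normalized to ACTB/GAPDH/POLR2A.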

[14] = CEETOX_H295R_CORTIC: CeeTox H295R High-throughput Steroidogenesis Assay for Corticosterone (CORTIC) (AID 2283437); conditions: actives raise or lower the signal;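 also: corticosterone secreted into medium quantified by mass spectrometry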
Method in brief: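 H295R cells were prestimulated 48 h with 10 uM forskolin, then exposed 48 h to test chemical in 0.1% DMSO. Medium corticosterone was MTBE-extracted and quantified by HPLC-MS/MS; bidirectional fit versus DMSO baseline.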

[15] = CEETOX_H295R_CORTISOL: CeeTox H295R High-throughput Steroidogenesis Assay for Cortisol (AID 2283438); conditions: actives raise or lower the signal
Method in brief: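 H295R human adrenal cells were prestimulated 48 h with 10 uM forskolin, then exposed 48 h to test chemical (0.1% DMSO final). Medium cortisol was quantified by HPLC-MS/MS after MTBE extraction; bidirectional fitting relative to DMSO baseline.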

[16] = CEETOX_H295R_DOC: CeeTox H295R High-throughput Steroidogenesis Assay for DOC (AID 2283439); conditions: actives raise or lower the signal
Method in brief: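 H295R adrenal cells prestimulated 48 h with 10 uM forskolin, then exposed 48 h to test chemical (0.1% DMSO final). Medium 11-deoxycorticosterone extracted with MTBE, quantified by HPLC-MS/MS; bidirectional fit versus DMSO baseline; MTT viability in same wells.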

[17] = CEETOX_H295R_ESTRADIOL: CeeTox H295R High-throughput Steroidogenesis Assay for Estradiol (AID 2283440); conditions: actives raise or lower the signal;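 also: estradiol secreted into medium quantified by LC-MS/MS after dansyl derivatisation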
Method in brief: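 Estradiol in spent medium measured by LC-MS/MS after dansyl chloride derivatisation. Forskolin-primed (10 uM, 48 h) human adrenal H295R cells received test chemical 48 h at 0.1% DMSO; concentrations lowered until MTT viability >/=70%.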

[18] = CEETOX_H295R_ESTRONE: CeeTox H295R High-throughput Steroidogenesis Assay for Estrone (AID 2283441); conditions: actives raise or lower the signal;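 also: estrone secreted into medium measured by LC-MS/MS after dansyl derivatization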
Method in brief: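 H295R cells; 48 h forskolin (10 uM) prestimulation; 48 h compound exposure, 0.1% DMSO final. Medium estrone: MTBE extraction, dansyl derivatization, HPLC-MS/MS. Bidirectional fit vs DMSO.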

[19] = CEETOX_H295R_PROG: CeeTox H295R High-throughput Steroidogenesis Assay for Progesterone (PROG) (AID 2283442); conditions: actives raise or lower the signal;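 as to AC50: human H295R adrenal cells primed with 10 µM forskolin before dosing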
Method in brief: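 Progesterone secreted by human H295R cells was measured by LC-MS/MS following 48 h chemical exposure at 0.1% DMSO, preceded by 48 h forskolin (10 uM) stimulation. Same-well MTT viability; cytotoxic concentrations diluted 10- or 100-fold and retested.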

[20] = CEETOX_H295R_TESTO: CeeTox H295R High-throughput Steroidogenesis Assay for Testosterone (TESTO) (AID 2283457); conditions: actives raise or lower the signal;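 as to AC50: cells exposed to chemicals for 48 h before medium collection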
Method in brief: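 Testosterone secreted into the medium over 48 h by H295R cells (maximum passage 10) was quantified by LC-MS/MS after MTBE extraction. Fitted in both directions against DMSO, with concentrations diluted until MTT viability was ≥70%.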

Measured: AC50

Sequence of Fatty acid synthase (Homo sapiens) (P49327 whole entry, looked up): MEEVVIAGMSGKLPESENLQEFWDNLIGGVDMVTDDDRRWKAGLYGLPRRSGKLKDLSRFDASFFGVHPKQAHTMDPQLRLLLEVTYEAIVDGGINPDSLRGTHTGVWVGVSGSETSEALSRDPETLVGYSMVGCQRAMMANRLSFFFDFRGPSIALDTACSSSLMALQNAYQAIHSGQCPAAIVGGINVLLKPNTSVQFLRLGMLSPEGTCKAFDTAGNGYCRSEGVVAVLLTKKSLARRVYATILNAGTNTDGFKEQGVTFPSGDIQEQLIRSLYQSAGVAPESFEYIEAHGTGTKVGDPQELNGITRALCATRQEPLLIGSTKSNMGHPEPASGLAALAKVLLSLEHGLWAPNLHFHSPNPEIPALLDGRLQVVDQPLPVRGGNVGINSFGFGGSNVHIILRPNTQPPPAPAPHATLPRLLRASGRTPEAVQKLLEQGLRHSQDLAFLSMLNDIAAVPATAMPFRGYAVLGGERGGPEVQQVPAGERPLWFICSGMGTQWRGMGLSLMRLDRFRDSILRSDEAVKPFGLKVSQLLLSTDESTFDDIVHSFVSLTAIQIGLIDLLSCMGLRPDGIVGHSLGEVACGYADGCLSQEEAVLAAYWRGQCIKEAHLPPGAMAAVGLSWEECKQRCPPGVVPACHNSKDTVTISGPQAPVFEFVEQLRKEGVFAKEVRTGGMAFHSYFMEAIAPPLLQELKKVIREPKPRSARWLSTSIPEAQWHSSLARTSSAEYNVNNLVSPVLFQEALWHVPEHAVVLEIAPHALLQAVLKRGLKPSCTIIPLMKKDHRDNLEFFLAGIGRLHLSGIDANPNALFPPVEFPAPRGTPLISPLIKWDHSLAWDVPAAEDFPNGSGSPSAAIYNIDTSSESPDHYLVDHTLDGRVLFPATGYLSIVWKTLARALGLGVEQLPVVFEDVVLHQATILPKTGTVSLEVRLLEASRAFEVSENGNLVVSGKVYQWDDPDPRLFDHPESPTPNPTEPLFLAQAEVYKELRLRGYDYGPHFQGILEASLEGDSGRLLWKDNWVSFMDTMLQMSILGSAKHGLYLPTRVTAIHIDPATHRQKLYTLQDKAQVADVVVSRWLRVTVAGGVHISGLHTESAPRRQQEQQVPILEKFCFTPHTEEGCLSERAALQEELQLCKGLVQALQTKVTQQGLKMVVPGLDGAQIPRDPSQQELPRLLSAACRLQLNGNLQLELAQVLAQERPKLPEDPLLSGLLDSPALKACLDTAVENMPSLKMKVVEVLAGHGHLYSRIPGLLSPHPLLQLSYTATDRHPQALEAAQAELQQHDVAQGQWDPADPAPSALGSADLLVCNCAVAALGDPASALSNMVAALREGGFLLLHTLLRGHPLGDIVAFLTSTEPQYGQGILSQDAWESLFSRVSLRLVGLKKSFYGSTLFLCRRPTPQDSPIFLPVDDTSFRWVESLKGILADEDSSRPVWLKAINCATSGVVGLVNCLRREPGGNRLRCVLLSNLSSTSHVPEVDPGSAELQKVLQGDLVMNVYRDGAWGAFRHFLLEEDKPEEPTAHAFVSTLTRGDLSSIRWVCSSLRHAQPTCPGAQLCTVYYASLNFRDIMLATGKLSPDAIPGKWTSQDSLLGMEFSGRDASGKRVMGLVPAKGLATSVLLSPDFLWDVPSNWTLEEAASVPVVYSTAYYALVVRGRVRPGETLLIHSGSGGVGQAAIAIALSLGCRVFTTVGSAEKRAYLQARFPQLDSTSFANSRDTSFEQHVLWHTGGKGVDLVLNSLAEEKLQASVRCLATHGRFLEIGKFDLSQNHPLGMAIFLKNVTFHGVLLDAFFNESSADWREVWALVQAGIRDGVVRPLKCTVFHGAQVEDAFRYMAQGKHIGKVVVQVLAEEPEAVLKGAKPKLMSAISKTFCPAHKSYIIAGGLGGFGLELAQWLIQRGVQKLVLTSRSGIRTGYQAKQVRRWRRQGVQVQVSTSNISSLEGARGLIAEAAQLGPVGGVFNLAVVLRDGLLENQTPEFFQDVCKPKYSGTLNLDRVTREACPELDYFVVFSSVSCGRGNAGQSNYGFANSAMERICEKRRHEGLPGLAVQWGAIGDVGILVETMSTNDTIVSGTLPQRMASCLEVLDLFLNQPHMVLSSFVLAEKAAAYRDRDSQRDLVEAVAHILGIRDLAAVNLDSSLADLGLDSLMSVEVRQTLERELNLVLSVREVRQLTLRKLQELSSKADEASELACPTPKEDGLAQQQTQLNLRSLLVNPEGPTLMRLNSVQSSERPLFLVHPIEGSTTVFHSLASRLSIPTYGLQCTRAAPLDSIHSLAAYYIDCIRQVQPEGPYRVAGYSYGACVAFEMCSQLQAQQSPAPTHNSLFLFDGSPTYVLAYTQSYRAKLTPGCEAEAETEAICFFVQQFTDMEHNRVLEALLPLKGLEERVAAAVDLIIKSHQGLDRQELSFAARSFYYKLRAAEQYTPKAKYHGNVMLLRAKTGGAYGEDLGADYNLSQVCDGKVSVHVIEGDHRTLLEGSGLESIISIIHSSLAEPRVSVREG

[N-]=[N+]=[N-]
inactive: [1] | [2] | [3] | [5] | [8] | [9] | [12] | [13]
active: [4] 74.9 µM | [6] 82.9 µM | [7] 88.5 µM | [10] 76.1 µM | [11] 88.1 µM

Nc1cc2c3c(c1)C(c1ccccc1)=N[C@@H](NC(=O)c1cccnc1)C(=O)N3CC2
active: [14] 18.3 µM | [15] 76.8 µM | [16] 33.8 µM | [19] 3.44 µM | [8] 31.8 µM | [13] 18.5 µM
not listed: [12] | [20]
inactive: all other assays above

Cc1ccc(O)cc1C
not listed: [8] | [12] | [13] | [14] | [15] | [16] | [20]
inactive: all other assays above

c1ccc(OP(Oc2ccccc2)Oc2ccccc2)cc1
active: [8] 77.3 µM
not listed: [12] | [20]
inactive: all other assays above

c1ccc2c(c1)Nc1ccccc1S2
active: [18] 9.58 µM and 17.3 µM and 12 µM | [19] 2.23 µM and 2.16 µM and 12.2 µM | [2] 50 µM | [5] 67.9 µM | [8] 86.5 µM
not listed: [3] | [12] | [14] | [15] | [16] | [20]
inactive: all other assays above

CCNc1nc(Cl)nc(NC(C)(C)C)n1
active: [18] 1.51 µM | [8] 22.7 µM | [13] 7.02 µM
not listed: [12]
inactive: all other assays above

Nc1ccc(Cl)cc1
active: [16] 50 µM | [19] 16.5 µM | [8] 28 µM
not listed: [12] | [17] | [18] | [20]
inactive: all other assays above

Nc1ccc2ccccc2c1
active: [19] 13.8 µM | [2] 10.6 µM | [8] 23.5 µM
not listed: [3] | [14] | [15] | [16] | [20]
inactive: all other assays above

N#Cc1c(-c2ccc(Cl)cc2)[nH]c(C(F)(F)F)c1Br
inactive: [17] | [18] | [19] | [20]
active: [14] 0.291 µM | [15] 0.645 µM | [16] 0.253 µM

CCOP(=S)(OCC)SCn1nnc2ccccc2c1=O
active: [19] 8.4 µM
inactive: [14] | [15] | [16] | [17] | [18]

CCCCc1ccc(O)cc1
active: [14] 28.3 µM | [15] 28.4 µM | [18] 32.2 µM
inactive: [16] | [17] | [19]

CO/N=C(/C(=O)OC)c1ccccc1COc1ccccc1C
active: [15] 9.52 µM | [19] 4.24 µM | [20] 9.76 µM
inactive: [14] | [16]

CCCCOCCOP(=O)(OCCOCCCC)OCCOCCCC
inactive: [14] | [15] | [16] | [17] | [18] | [19]

Reference: PubChem BioAssay (EPA / NIEHS)
